Cruzain Triton – qHTS Assay for Promiscuous and Specific Inhibitors of Cruzain (with detergent) | Potency, µM, actives largely listed as inhibitors | actives 0.43% (n = 200,000) | AID 1478, 2009 | purified cruzain, Z-FR-AMC fluorescence, 0.01% Triton | Cruzipain (Trypanosoma cruzi), P25779; further: nearly all actives have a fitted effect of over 40% in size
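Detergent-containing run (0.01% Triton X-100) in acetate buffer pH 5.5 with 5 mM DTT: enzyme at 1.5 nM final, 15 min compound preincubation at room temperature, then 2 uM Z-FR-AMC substrate. Activity taken as 60 s fluorescence increase at 360/450 nm.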
Cruzain inh noDet – qHTS Assay for Promiscuous and Specific Inhibitors of Cruzain (without detergent) | Cruzipain (Trypanosoma cruzi), P25779 | purified cruzain, Z-FR-AMC fluorescence, no detergent | Potency, µM, usual class: inhibitors | actives 2.3% (n = 200,000) | AID 1476, 2009; further: nearly all actives have a fitted effect of over 40% in size
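Purified cruzain at 1.5 nM, pre-incubated 15 min with compound at room temperature in 100 mM sodium acetate pH 5.5, 5 mM DTT, 0.00005% Triton X-100. Reaction started with 2 uM Z-FR-AMC; AMC fluorescence increase over 60 s gives rate.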
Papain inh – qHTS Assay for Inhibitors of Papain: Counterscreen for Cruzain Assay; shares compounds with Cruzain Triton; AID 2161, 2009; actives 41% (n = 410); purified papain, Z-FR-AMC fluorescence cleavage; Potency, µM, usual class: inhibitors; further: nearly all actives have a fitted effect of over 35% in size
Target sequence (P00784 whole entry, looked up): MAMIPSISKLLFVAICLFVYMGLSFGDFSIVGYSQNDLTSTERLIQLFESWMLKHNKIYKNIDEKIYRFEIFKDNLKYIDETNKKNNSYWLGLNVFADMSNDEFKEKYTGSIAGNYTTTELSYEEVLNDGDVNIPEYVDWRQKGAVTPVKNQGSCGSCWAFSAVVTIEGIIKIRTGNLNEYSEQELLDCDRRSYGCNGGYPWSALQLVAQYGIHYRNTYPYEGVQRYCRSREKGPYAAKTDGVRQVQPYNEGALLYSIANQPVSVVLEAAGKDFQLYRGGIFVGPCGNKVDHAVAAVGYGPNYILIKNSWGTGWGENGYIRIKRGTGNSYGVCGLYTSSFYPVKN
Numbers stand for hits; ! = a repeat was not active. This is a sample that favours compounds with a hit; in the whole collection about 2.6% have one here. The call rests on the fitted dose curve; in most records, active means well fitted curve in the direction sought with a large enough effect; inconclusive means small, poorly fitted or top-dose-only effect, or another doubt; inactive means no such curve, though single readings can be large; an effect the other way counts as inactive or inconclusive.

CCN1CCN(CCCNC(=O)c2cc3c(s2)-c2ccccc2OC3)CC1 was read as Cruzain Triton 28µM, Cruzain inh noDet inconclusive and Papain inh 10µM.
`O=C(CCC(=O)N1CC2CCCN2c2ccccc21)NCc1cccc(Cl)c1` (configuration not stated) gave Cruzain Triton inactive and Cruzain inh noDet inactive.
CCOC(=O)C1CSC(Cc2ccc(OCc3ccc([N+](=O)[O-])cc3)cc2)N1 (configuration not stated) was read as Cruzain Triton inactive and Cruzain inh noDet inactive.
`COc1nc(C#N)nc(N2CCCCC2)n1` gave Papain inh 2.2µM.
For COc1ccc(NC(=O)C(C)Sc2cc(-c3ccccc3)nc(C)n2)cc1Cl (configuration not stated) the results were Cruzain Triton inactive and Cruzain inh noDet inactive.
For CCOc1ccc(N2CC(c3nc4ccccc4n3CCC3CCCCC3)CC2=O)cc1 (configuration not stated) the results were Cruzain Triton inactive and Cruzain inh noDet inactive.
O=C(Cn1c(=O)oc2cc(S(=O)(=O)N3CCCCCC3)ccc21)NC1CCCCCCC1 was read as Cruzain Triton inactive, Cruzain inh noDet 20µM and Papain inh inactive.
CCOc1ccc(NC(=O)CCn2c(-c3ccc(F)cc3)cc(C(C)=O)c2C)cc1 was read as Cruzain Triton inactive and Cruzain inh noDet inactive.
Screening CCOc1ccc(C2c3[nH]c4ccccc4c3CCN2C(=O)CSc2ccccc2)cc1 (configuration not stated) returned Cruzain Triton inactive and Cruzain inh noDet inactive.
For Cc1cc(C)c2c(CC(=O)Nc3c(C(=O)Nc4ccc(Cl)cc4)oc4ccccc34)coc2c1 the results were Cruzain Triton inactive and Cruzain inh noDet inactive.
Screening COc1ccc(-c2nc3cnc(N4CCNCC4)nc3n(C3CC3)c2=O)cc1 returned Cruzain Triton inactive and Cruzain inh noDet inactive.
CCc1ccccc1NC(=O)CC(c1ccc(F)cc1)N1Cc2ccccc2C1=O (configuration not stated) was read as Cruzain Triton inactive and Cruzain inh noDet inactive.
`Cc1ccccc1OCC(=O)N/N=C/c1ccc2c(c1)OCCO2` gave Cruzain Triton inactive and Cruzain inh noDet inactive.
`CCc1ccc(C(=O)COC(=O)C(Cc2ccccc2)NC(=O)C2CCC(C)CC2)cc1` (configuration not stated) gave Cruzain Triton inactive and Cruzain inh noDet inactive.
For Cc1ccc(NC(=O)Cn2c(-c3ccc4c(c3)OCO4)cn(-c3ccccc3)c2=O)cc1C the results were Cruzain Triton inactive and Cruzain inh noDet inactive.
CSC1=NSC2=NC(=O)/C(=C\c3coc4ccccc4c3=O)C(=N)N12 was read as Cruzain Triton inactive and Cruzain inh noDet inconclusive.
CC(C)N(CCC(=O)c1ccc2ccccc2c1)Cc1ccccc1 was read as Cruzain Triton 7.94µM, Cruzain inh noDet 7.94µM and Papain inh inactive.
`O=c1oc2ccccc2cc1-c1csc(Cc2nc(-c3ccc(Br)cc3)cs2)n1` gave Cruzain Triton inactive, Cruzain inh noDet 3.2µM and Papain inh inactive.
`O=C(NCCc1nc2ccccc2n1CCCOc1ccc(Cl)cc1)C1CCCCC1` gave Cruzain Triton 2µM, Cruzain inh noDet inactive and Papain inh 28µM.
Cc1cccc(Nc2nc(C#N)nc(NC3CCCC3)n2)c1 was read as Papain inh 0.45µM.
N#CCSc1nc2scc(-c3cccs3)c2c(=O)n1CCc1ccccc1 was read as Cruzain Triton inactive, Cruzain inh noDet 16µM and Papain inh inactive.
Screening NC(=S)N/N=C/c1ccc(-c2cc(Cl)ccc2Cl)o1 returned Cruzain Triton 0.71µM, Cruzain inh noDet 0.63µM and Papain inh 4.5µM.
Screening COc1ccc(N2C(=O)CC(Nc3ccc(C)cc3)C2=O)cc1 (configuration not stated) returned Cruzain Triton inactive and Cruzain inh noDet inconclusive.
Cc1cccc(NC(=O)c2cc3c([nH]c2=O)CC(c2ccccc2)CC3=O)c1 (configuration not stated) was read as Cruzain Triton inactive and Cruzain inh noDet inactive.
For O=C(CCNS(=O)(=O)c1cccc2nsnc12)Nc1ccc(F)cc1 the results were Cruzain Triton inactive and Cruzain inh noDet inactive.
Screening COc1ccc(NC(=O)C(Cc2ccccc2)NS(=O)(=O)c2ccc3c(c2)oc(=O)n3C)c(OC)c1 (configuration not stated) returned Cruzain Triton inactive and Cruzain inh noDet inactive.
`Cc1ccccc1OCC(=O)Nc1nnc(S(=O)(=O)N(C)c2ccccc2)s1` gave Cruzain Triton inactive and Cruzain inh noDet inactive.
For Cc1ccc(-n2nc(C(=O)N(C)Cc3ccccc3)c3c4ccccc4n(C)c3c2=O)cc1 the results were Cruzain Triton inactive and Cruzain inh noDet inactive.
Screening Cc1ccc(OCCCn2c(CCNC(=O)C3CCCCC3)nc3ccccc32)cc1 returned Papain inh 25µM.
Screening CCOc1ccc(NC(=O)c2c(Nc3ccc(OC)cc3OC)sc(C(=O)c3ccc(Cl)cc3)c2N)cc1 returned Cruzain Triton inactive and Cruzain inh noDet inconclusive.
`CC(=O)c1nnn(-c2nc(C#N)nc(N3CCOCC3)n2)c1C` gave Papain inh inactive.

From PubChem BioAssay
